A number with no mark means an inactive call. Results filed as inconclusive are left out. Calls of active or inactive are those of the source. Unless noted, calls come from the whole dose curve; as a rule, active = well fitted curve in the direction sought with a large enough effect in the repeat runs; inconclusive = weak or mixed curves; inactive = no such curve, though single readings can be large; an effect the other way counts as inactive or inconclusive.

The nature of test [1]: A CellTox Green Cytotoxicity Assay to monitor cytotoxicity in HEK293 cells - 32 hour (AID 1224881). Note: nearly all actives have a fitted effect of over 40% in size. Note: potency is the fitted concentration of half-maximal effect. An outline of the steps: (§1)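 Seeding of HEK293 cells together with cytotoxicity dye preceded a 5 h incubation at 37 C/5% CO2. Test compounds in DMSO were then added and fluorescence monitored across 40 h.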
Test [2] is described as follows: A CellTox Green Cytotoxicity Assay to monitor cytotoxicity in HepG2 cells - 0 hour (AID 1224882). Note: nearly all actives have a fitted effect of over 35% in size. Note: potency is the fitted concentration of half-maximal effect. In a few lines: (§2)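 Nonlytic assay: viable cells exclude the dye, so fluorescence scales with cell death. HepG2 at 600 cells/well, compounds added after 5 h, signal read across 40 h.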
Test [3] can be described thus: A CellTox Green Cytotoxicity Assay to monitor cytotoxicity in HEK293 cells - 8 hour (AID 1224884). Note: nearly all actives have a fitted effect of over 35% in size. Note: potency is the fitted concentration of half-maximal effect. In a few lines:
as §1

The nature of test [4]: qHTS RealTime-Glo MT Cell Viability Assay in HepG2 cells - 16 hour (AID 1224885). Note: nearly all actives have a fitted effect of over 50% in size. An outline of the steps:
(§3)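 Cell number in HepG2 cultures estimated from NanoLuc luminescence generated by metabolic reduction of a prosubstrate by living cells. The homogeneous, nonlytic format allowed repeated reads at 0, 8, 16, 24, 32 and 40 h of compound exposure.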
A general note: In qHTS, concentration-response curves come from the screen itself.

Test [5] in a line: qHTS RealTime-Glo MT Cell Viability Assay in HEK293 cells - 24 hour (AID 1224886). Note: nearly all actives have a fitted effect of over 50% in size. Note: potency is the fitted concentration of half-maximal effect. In a few lines:
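Homogeneous bioluminescent viability format in HEK293 cells (600 cells/well). Following 5 h at 37 C/5% CO2, 23 nL compound was pintooled; the signal was measured repeatedly during 40 h incubation.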

Test [6] in a line: qHTS RealTime-Glo MT Cell Viability Assay in HEK293 cells - 8 hour (AID 1224887). Note: top concentration of the series differs between compounds; nearly all actives have a fitted effect of over 50% in size. An outline of the steps: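 Tox21 screen in HEK293 using RealTime-Glo MT chemistry, with cells and reagent co-dispensed. Luminescence proportional to viable cell number was captured at intervals during 40 h compound exposure at 37 C.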
The nature of test [7]: A CellTox Green Cytotoxicity Assay to monitor cytotoxicity in HEK293 cells - 16 hour (AID 1224888). Note: nearly all actives have a fitted effect of over 35% in size. Note: potency is the fitted concentration of half-maximal effect. In a few lines:
as §1

A short description of test [8]: qHTS RealTime-Glo MT Cell Viability Assay in HepG2 cells - 0 hour (AID 1224889). Note: nearly all actives have a fitted effect of over 50% in size. An outline of the steps:
as §3

A short description of test [9]: A CellTox Green Cytotoxicity Assay to monitor cytotoxicity in HepG2 cells - 8 hour (AID 1224890). Note: nearly all actives have a fitted effect of over 45% in size. Note: potency is the fitted concentration of half-maximal effect. An outline of the steps: as §2
The nature of test [10]: qHTS assay to identify small molecule antagonists of the estrogen receptor alpha (ER-alpha) signaling pathway using the BG1 cell line in the presence of 0.1 nM 17-beta-estradiol - cell viability counter screen (AID 1259241). Note: nearly all actives have a fitted effect of over 40% in size. In a few lines: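 VM7Luc4E2, 4,000 cells/well, phenol red-free medium + 10% charcoal-stripped FBS; 24 hr plating; cpd + 0.1 nM E2 final, 22 hr 37C/5% CO2; CellTiter-Fluor 30 min, fluorescence.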

The nature of test [11]: qHTS assay to identify small molecule antagonists of the androgen receptor (AR) signaling pathway using the MDA cell line in the presence of 0.5 nM R1881 - cell viability counter screen (AID 1259242). Note: nearly all actives have a fitted effect of over 45% in size. In a few lines: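 R1881 at 0.5 nM final stimulated MDA-kb2 cells during 16 hr compound treatment at 37C. Cytotoxicity read: CellTiter-Fluor fluorescence after 30 min.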
A short description of test [12]: qHTS assay to identify small molecule HDAC inhibitors (AID 1259364).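 Note: wild-type HCT-116 cells with endogenous class I/II HDAC activity; top concentration of the series differs between compounds; nearly all actives have a fitted effect of over 45% in size.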 In a few lines:
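Relative class I and II HDAC activity is taken from the luminogenic signal in HCT-116 cells, with compound exposure 2 hr and reagent development 30 min at room temperature.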

Test [13] is described as follows: qHTS assay to identify small molecule HDAC inhibitors - cell viability counter screen (AID 1259365). In a few lines:
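Luminescence from CellTiter-Glo, developed 30min at room temperature, reports viability of wild-type HCT-116 cells treated 2hr with compounds at 37 C and 5% CO2 after overnight plating.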

A short description of test [14]: qHTS assay to identify small molecule agonists of the sonic hedgehog signaling (Shh) pathway - cell viability counter screen (AID 1259366). Note: nearly all actives have a fitted effect of over 50% in size. Note: potency is the fitted concentration of half-maximal effect. In a few lines:
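Cytotoxicity counter screen run in the same wells as the Shh reporter assay. NIH/3T3 cells carrying a Gli1 response element–driven luciferase were treated with DMSO-dissolved compounds for 24hr, and live-cell protease activity was measured with CellTiter-Fluor.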

The nature of test [15]: qHTS assay to identify small molecule antagonists of the sonic hedgehog signaling (Shh) pathway - cell viability counter screen (AID 1259367). Note: nearly all actives have a fitted effect of over 55% in size. Note: potency is the fitted concentration of half-maximal effect. In a few lines:
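After a 4 hr settling period, 3T3 Gli1-Luc cells were treated with DMSO-dissolved chemicals and conditioned medium, kept 24 hr at 37C in 5% CO2, and assayed for viability by CellTiter-Fluor fluorescence following 1 hr reagent incubation.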

The nature of test [16]: qHTS assay to identify small molecule agonists of the sonic hedgehog signaling (Shh) pathway (AID 1259368; calls by dose curve;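 note: NIH/3T3-derived 3T3Gli1-Luc cells carrying a stable Gli1-driven firefly luciferase reporter; series mostly up to about 92 µM; nearly all actives have a fitted effect of over 15% in size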). An outline of the steps:
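Mouse fibroblast (NIH/3T3) reporter cells with stably integrated Gli1-Luc were treated 24 hr with compound; firefly luciferase luminescence served as the read-out.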

For test [17], the target named is Estrogen receptor (Homo sapiens) (UniProt P03372). In words: qHTS assay to identify small molecule antagonists of the estrogen receptor alpha (ER-alpha) signaling pathway using the BG1 cell line in the presence of 0.1 nM 17-beta-estradiol (AID 1259244). Note: nearly all actives have a fitted effect of over 50% in size. In a few lines: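 VM7Luc4E2; 4xERE-luciferase; 0.1 nM E2 final; 22 h co-incubation, 37C; ONE-Glo luminescence after 30 min at room temperature.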

The target in test [18] is Androgen receptor (Homo sapiens) (UniProt P10275). In words: qHTS assay to identify small molecule antagonists of the androgen receptor (AR) signaling pathway using the MDA cell line in the presence of 0.5 nM R1881 (AID 1259243). Note: nearly all actives have a fitted effect of over 50% in size. Note: potency is the fitted concentration of half-maximal effect. In a few lines: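 We exposed MDA-kb2 cells to compounds under 0.5 nM R1881 stimulation for 16 hr at 37C and quantified MMTV-driven luciferase by luminescence.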

Test [19] in a line: qHTS assay to identify small molecule phospholipidosis (PLD) inducers (AID 1259344; active = well fitted curve in the direction sought with a large enough effect; an effect the other way counts as inactive or inconclusive). An outline of the steps: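 HepG2 cells grown on collagen I take up LipidTOX Red while exposed to compound for 24 h; after fixation they are imaged at 20x and pit metrics are extracted.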

Estrogen receptor (Homo sapiens), sequence (P03372 whole entry, looked up): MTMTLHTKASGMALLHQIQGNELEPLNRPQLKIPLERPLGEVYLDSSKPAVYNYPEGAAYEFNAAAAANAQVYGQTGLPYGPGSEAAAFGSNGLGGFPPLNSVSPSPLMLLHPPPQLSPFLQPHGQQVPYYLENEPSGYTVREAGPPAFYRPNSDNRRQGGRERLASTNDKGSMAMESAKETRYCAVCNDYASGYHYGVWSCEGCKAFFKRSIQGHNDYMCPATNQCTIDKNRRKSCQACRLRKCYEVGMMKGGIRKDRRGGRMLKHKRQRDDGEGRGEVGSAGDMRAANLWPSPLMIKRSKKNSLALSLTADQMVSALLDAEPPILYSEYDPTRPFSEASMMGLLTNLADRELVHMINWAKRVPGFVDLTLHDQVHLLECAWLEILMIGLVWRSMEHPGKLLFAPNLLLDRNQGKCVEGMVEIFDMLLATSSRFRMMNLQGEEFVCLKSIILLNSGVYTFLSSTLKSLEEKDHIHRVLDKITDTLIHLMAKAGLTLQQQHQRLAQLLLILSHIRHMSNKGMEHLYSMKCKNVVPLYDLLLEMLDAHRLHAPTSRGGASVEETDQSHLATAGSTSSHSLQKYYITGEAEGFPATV
Androgen receptor (Homo sapiens), sequence (P10275 whole entry, looked up): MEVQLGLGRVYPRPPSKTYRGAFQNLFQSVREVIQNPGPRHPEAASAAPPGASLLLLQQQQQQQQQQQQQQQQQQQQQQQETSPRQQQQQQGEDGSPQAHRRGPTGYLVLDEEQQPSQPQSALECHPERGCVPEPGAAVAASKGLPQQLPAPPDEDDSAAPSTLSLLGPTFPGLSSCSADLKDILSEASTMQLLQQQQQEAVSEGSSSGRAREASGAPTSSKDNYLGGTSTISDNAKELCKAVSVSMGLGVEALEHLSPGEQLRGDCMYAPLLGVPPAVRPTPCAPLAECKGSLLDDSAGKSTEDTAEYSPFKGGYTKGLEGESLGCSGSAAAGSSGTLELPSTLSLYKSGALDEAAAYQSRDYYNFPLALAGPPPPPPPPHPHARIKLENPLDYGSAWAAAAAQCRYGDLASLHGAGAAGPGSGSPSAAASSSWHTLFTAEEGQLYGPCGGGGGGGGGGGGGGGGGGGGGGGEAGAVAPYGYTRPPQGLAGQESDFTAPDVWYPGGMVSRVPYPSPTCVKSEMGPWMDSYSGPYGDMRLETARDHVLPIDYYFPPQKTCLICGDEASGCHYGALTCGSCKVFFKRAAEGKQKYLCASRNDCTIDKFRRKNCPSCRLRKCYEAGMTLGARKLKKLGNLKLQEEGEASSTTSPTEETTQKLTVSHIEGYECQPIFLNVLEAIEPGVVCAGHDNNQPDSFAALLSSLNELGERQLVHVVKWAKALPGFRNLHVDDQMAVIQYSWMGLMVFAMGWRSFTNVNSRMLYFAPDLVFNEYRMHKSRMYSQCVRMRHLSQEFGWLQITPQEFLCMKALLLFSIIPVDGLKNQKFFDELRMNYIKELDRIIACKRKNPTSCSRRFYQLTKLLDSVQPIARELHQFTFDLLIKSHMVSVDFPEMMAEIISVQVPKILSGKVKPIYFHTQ

On to `O=C(O)c1ccccc1Cl`, for which the Potency result in [1], in [2], in test [3], in test [4], in test [5] and in test [6] was “inactive” throughout. The Potency entry in test [7], in test [8], in test [9], in [10], in [11] and in test [12] was “inactive” throughout. For the same compound, the Potency entry in test [13], in test [14] and in [15] was “inactive” each time. Moreover, in [16], the call was inactive.

In the case of `CC(C)Cc1ccc(C(C)C(=O)OCc2ccccn2)cc1` (stereo not drawn), the Potency entry in test [1], in test [2], in test [3], in test [4], in test [7] and in [8] was “inactive” each time. Moreover, the Potency entry in test [9], in test [10], in test [11], in [17], in test [12] and in test [13] was “inactive” each time. For the same compound, the Potency result in test [14] and in [15] was “inactive” throughout. Further, the compound was called inactive in test [16].

Take `O=S(=O)(Oc1ccc(Cl)cc1)c1ccccc1`: the Potency entry in test [1], in test [2], in test [3], in test [4], in [7] and in test [8] was “inactive” throughout. Moreover, the Potency result in test [9], in test [10], in [11], in [17], in test [13] and in test [14] was “inactive” in each case. Besides, in [15], the Potency result was “inactive”. The outcome in test [16] was inactive.

Turning to `CC(=O)c1ccc2c(c1)N(CCCN(C)C)c1ccccc1S2`, the Potency entry in [1], in test [2], in [3], in test [4], in test [5] and in test [6] was “inactive” throughout. Further, the Potency entry in test [7], in test [8], in test [10], in [11], in test [17] and in test [13] was “inactive” each time. For the same compound, the result in test [16] was inactive.

`Cc1oc(-c2ccccc2)nc1CCOc1cccc2c1ccn2CCC(=O)O`: the Potency result in [1], in [2], in test [4], in [5], in [6] and in test [7] was “inactive” throughout. For the same compound, the Potency result in test [9], in test [11], in test [17], in test [12] and in test [13] was “inactive” in each case. In addition, the Potency in test [14] is 21.7 µM (active); in [15], 6.86 µM (active). In [16], the compound was called inactive.

In the case of `CCO[C@H](Cc1ccc(OCCc2ccc(OS(C)(=O)=O)cc2)cc1)C(=O)O`, the Potency result in test [1], in test [2], in [3], in test [4], in [5] and in [6] was “inactive” in each case. Besides, the Potency entry in test [7], in test [8], in test [9], in test [10], in test [11] and in test [18] was “inactive” throughout. Further, the Potency entry in test [17], in test [19], in [12], in [13], in [14] and in [15] was “inactive” in each case. Also, the compound was classed as inactive in test [16].

On to `CC(C)(C)Cl`, for which the Potency result in [1], in test [2], in [3], in [4], in test [5] and in test [6] was “inactive” in each case. Also, the Potency entry in test [7], in [8], in test [9], in test [10], in [11] and in test [17] was “inactive” throughout. Moreover, the Potency result in [12], in [13], in test [14] and in test [15] was “inactive” in each case. The result in test [16] was inactive.

As for `CCCn1cnc2c1c(=O)n(CCCCC(C)=O)c(=O)n2C`, the Potency entry in test [1], in [2], in [4], in test [5], in [7] and in test [8] was “inactive” throughout. Further, the Potency result in test [9], in test [10], in test [11], in [18], in test [17] and in test [19] was “inactive” in each case. The Potency result in [12], in [14] and in test [15] was “inactive” throughout. Also, the outcome in test [16] was inactive.

Consider `CCCCCCCCCCCCCCCCOS(=O)(=O)O`, for which the Potency in test [1] was 21.3 µM (active); in test [3], 23.9 µM (active); in test [7] it was 21.3 µM (active). Also, the Potency result in [2], in test [4], in test [5], in test [8], in test [10] and in test [11] was “inactive” in each case. Moreover, the Potency entry in test [18], in test [17], in test [12], in [14] and in test [15] was “inactive” each time. The result in test [16] was inactive.

On to `Cc1cc(C(=O)O)ccc1[N+](=O)[O-]`, for which the Potency entry in test [1], in test [2], in test [3], in test [4], in test [5] and in test [6] was “inactive” each time. Also, the Potency result in [8], in [9], in [10], in [11], in [17] and in test [12] was “inactive” each time. Also, the Potency result in test [13], in [14] and in test [15] was “inactive” throughout. In test [16], the compound was called inactive.

On to `O=C1OC(CN2CCOCC2)CN1/N=C/c1ccc([N+](=O)[O-])o1` (stereo not drawn), for which the Potency result in test [1], in [2], in test [3], in [4], in test [5] and in test [6] was “inactive” in each case. The Potency result in [8], in [9], in test [10], in [11], in test [17] and in test [19] was “inactive” each time. For the same compound, the Potency result in [12], in test [13], in test [14] and in test [15] was “inactive” each time. In [18], the Potency was 26.6 µM (active). Further, in test [16], the result was inactive.

Take `NC(=O)C(c1ccccc1)(c1ccccc1)[C@@H]1CCN(CCc2ccc3c(c2)CCO3)C1`: the Potency is 21.3 µM (active) in [1]; 23.9 µM (active) in test [2]; 21.3 µM (active) in test [3]; 21.3 µM (active) in [7]; 21.3 µM (active) in test [9]. The Potency entry in [4], in [6], in [8], in test [10], in test [11] and in test [17] was “inactive” in each case. In addition, the Potency result in test [12], in test [13] and in test [15] was “inactive” throughout. In [16], the result was inactive.

As for `COc1ccc(-c2nc3ccc(C4=NNC(=O)CC4C)cc3[nH]2)cc1` (stereo not drawn), the Potency result in test [1], in [2], in [3], in test [4], in test [7] and in test [8] was “inactive” in each case. Also, the Potency entry in test [9], in [10], in test [11], in test [18], in [17] and in [19] was “inactive” throughout. The Potency result in test [13] and in [14] was “inactive” each time. Also, the Potency in test [5] was 9.52 µM (active). The outcome in test [16] was inactive.

Take `CCOc1ccc(N)c([N+](=O)[O-])c1`: the Potency result in test [1], in [2], in test [3], in [4], in test [7] and in test [8] was “inactive” each time. Besides, the Potency result in test [9], in [10], in test [11], in [17], in [12] and in [14] was “inactive” each time. Also, the Potency result in test [15] is “inactive”. Moreover, the result in test [16] was inactive.

The record behind these values is PubChem BioAssay (Tox21).
